This is an account of results in paper PMC7862700, “An all-to-all approach to the identification of sequence-specific readers for epigenetic DNA modifications on cytosine”.

In this experiment the target is T1, SPIC (Homo sapiens, UniProt Q8N5J4 1-248).
T1 sequence: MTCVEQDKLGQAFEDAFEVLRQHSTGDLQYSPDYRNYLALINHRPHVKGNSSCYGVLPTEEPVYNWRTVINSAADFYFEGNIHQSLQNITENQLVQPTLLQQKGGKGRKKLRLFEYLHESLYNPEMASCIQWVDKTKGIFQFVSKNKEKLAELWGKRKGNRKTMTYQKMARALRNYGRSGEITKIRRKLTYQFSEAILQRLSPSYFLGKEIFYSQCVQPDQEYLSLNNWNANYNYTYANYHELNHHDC
Description: DAPPL (digital affinity profiling via proximity ligation, sequencing); 10 mM Tris-HCl pH 7.5, 50 mM NaCl, 1 mM DTT, 4% glycerol, room temperature, 30 min; GST-TFs on glutathione beads, 16-mer random dsDNA library, 0.1% formaldehyde crosslink after washing; high values mean tight binding. The following applies: protein: recombinant; tags: N-terminal GST; dsDNA, one strand shown. In a few lines:
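Sequencing on an Illumina NextSeq500 followed washing, crosslinking with 0.1% formaldehyde, proximity ligation (BsaI/T4 ligase, 1 h, 37 °C) and PCR amplification of pools that had been incubated for 30 min at room temperature with 200 nmole of a random double-stranded 16-mer DNA library in Tris/NaCl/DTT/glycerol buffer. Each pool held DNA-barcoded human transcription factors, expressed in yeast as GST fusions and captured on glutathione beads, plus a tag-only sample. Binding signal is a hexamer's read frequency for a factor divided by its frequency in the tag-only sample.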
In the case of GTATTC, the binding signal is 1.33 fold enrichment (6-mer frequency, TF over GST control).

In the case of CACTAT, the binding signal is 1.2 fold enrichment (6-mer frequency, TF over GST control).

As for ATCATT, the binding signal is 1.01 fold enrichment (6-mer frequency, TF over GST control).

As to CCTCAT, the binding signal was 1.45 fold enrichment (6-mer frequency, TF over GST control).

For ATATTC, the binding signal was 1.3 fold enrichment (6-mer frequency, TF over GST control).

In the case of CTCATC, the binding signal is 1.49 fold enrichment (6-mer frequency, TF over GST control).

Turning to TTATTA, the binding signal is 1.31 fold enrichment (6-mer frequency, TF over GST control).

Regarding TTTCTT, the binding signal was 1.24 fold enrichment (6-mer frequency, TF over GST control).

For the sequence TCTTCA, the binding signal was 1.14 fold enrichment (6-mer frequency, TF over GST control).

On to CATTAT, for which the binding signal is 1.25 fold enrichment (6-mer frequency, TF over GST control).

In the case of TGACTC, the binding signal was 1.48 fold enrichment (6-mer frequency, TF over GST control).

Take AAATTA: the binding signal is 1.21 fold enrichment (6-mer frequency, TF over GST control).

Turning to CCTGAA, the binding signal was 1.28 fold enrichment (6-mer frequency, TF over GST control).

For TCCGGA, the binding signal was 2.3 fold enrichment (6-mer frequency, TF over GST control).

Regarding AATTCT, the binding signal was 1.3 fold enrichment (6-mer frequency, TF over GST control).

With CTTTAA, the binding signal was 1.36 fold enrichment (6-mer frequency, TF over GST control).

With TCGAAT, the binding signal was 1.03 fold enrichment (6-mer frequency, TF over GST control).

Take TGACAA: the binding signal was 1.11 fold enrichment (6-mer frequency, TF over GST control).

As to TCCCGC, the binding signal is 1.46 fold enrichment (6-mer frequency, TF over GST control).

On to TATCAG, for which the binding signal is 1.03 fold enrichment (6-mer frequency, TF over GST control).

ACTCCT: the binding signal is 1.54 fold enrichment (6-mer frequency, TF over GST control).

As for AATAGA, the binding signal was 1.02 fold enrichment (6-mer frequency, TF over GST control).

As for TATGGT, the binding signal was 1.49 fold enrichment (6-mer frequency, TF over GST control).

For TAAGCT, the binding signal was 1.24 fold enrichment (6-mer frequency, TF over GST control).

With AAATGC, the binding signal is 1.13 fold enrichment (6-mer frequency, TF over GST control).

Take TCTGTT: the binding signal was 1.31 fold enrichment (6-mer frequency, TF over GST control).

Turning to TCTCAT, the binding signal was 1.46 fold enrichment (6-mer frequency, TF over GST control).

As to CCCACG, the binding signal was 1.22 fold enrichment (6-mer frequency, TF over GST control).

For TGCACT, the binding signal was 1.33 fold enrichment (6-mer frequency, TF over GST control).

As to TTCATC, the binding signal was 1.28 fold enrichment (6-mer frequency, TF over GST control).

Take ATATTG: the binding signal was 1.41 fold enrichment (6-mer frequency, TF over GST control).

As to TGTTAC, the binding signal is 1.42 fold enrichment (6-mer frequency, TF over GST control).

As for TCCACT, the binding signal is 1.4 fold enrichment (6-mer frequency, TF over GST control).

For the sequence TTGTAG, the binding signal was 1.02 fold enrichment (6-mer frequency, TF over GST control).

As to AGAAGC, the binding signal was 1.28 fold enrichment (6-mer frequency, TF over GST control).

Regarding CTTCTA, the binding signal is 1.28 fold enrichment (6-mer frequency, TF over GST control).

As to TCTATA, the binding signal is 1.26 fold enrichment (6-mer frequency, TF over GST control).

In the case of ATTCCA, the binding signal was 1.14 fold enrichment (6-mer frequency, TF over GST control).

Regarding TAAACA, the binding signal is 1.29 fold enrichment (6-mer frequency, TF over GST control).

For the sequence ACCCGC, the binding signal is 1.16 fold enrichment (6-mer frequency, TF over GST control).
